Compound activity as filed in PubChem BioAssay.
A selection: hits, their analogues and other compounds. The true share with any hit is near 7.3%.
NPC1 prom act: NPC1 promoter activation; Huh7 NPC1 promoter luciferase reporter, 24 h; Potency, µM (doses to about 9.22 µM), without a hit: at the highest dose activation, actives largely listed as activators; actives 2.4% (n = 320,000); also: % of control where 0% means no effect; nearly all actives have a fitted effect of over 60% in size
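Luciferase expression driven by the NPC1 promoter was measured in stably transfected Huh7 cells after a 24 h compound incubation, using a luciferase reagent and a luminescence read.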
KinaseGlo FLuc: counter-screen: inhibitors of Kinase-Glo firefly luciferase. actives 0.28% (n = 200,000). Kinase-Glo luciferase, ATP luminescence, 8 min. Potency, µM (series often up to 38.3 µM), for the others: at the top dose activity change, negative = inhibition, actives largely listed as inhibitors; also: % is scaled to controls: 0 for no effect and ±100 for the full control effect; nearly all actives have a fitted effect of over 60% in size
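Light output from Kinase-Glo luciferase with luciferin and 10 uM ATP in 50 mM imidazole pH 7.2, KCl, MgCl2, Tween 20, BSA; compound pin-delivered, 8-min ambient incubation, then luminescence read.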
Rab9 prom act: activators of Rab9 promoter; Potency, µM (series often up to 9.22 µM), without a hit: top-dose activation, negative = inhibition, most hits filed as activators; AID 485297; Huh7 Rab9 promoter-luciferase reporter, luminescence, 24 h; actives 2.8% (n = 320,000); also: % of control where 0% means no effect; nearly all actives have a fitted effect of over 60% in size
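Rab9 promoter-driven luciferase in stably transfected Huh7 cells; 1500 cells/well rested 2 h, exposed to compound in DMSO for 24 h at 37 °C, 5% CO2. Luminescence read 10 min after adding luciferase reagent at ambient temperature.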
FLuc counter: firefly luciferase modulation, counter-screen for miR-21 project; actives 6.9% (n = 360,000); Potency, µM (doses to about 57.5 µM), without a hit: top-dose activity change, negative = inhibition, actives largely listed as inhibitors; purified FLuc, Km substrates, luminescence inhibition; P08659;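 also: plate controls were vehicle for no effect and reference inhibitor for full effect; nearly all actives have a fitted effect of over 55% in size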
Target sequence (P08659 whole entry, looked up): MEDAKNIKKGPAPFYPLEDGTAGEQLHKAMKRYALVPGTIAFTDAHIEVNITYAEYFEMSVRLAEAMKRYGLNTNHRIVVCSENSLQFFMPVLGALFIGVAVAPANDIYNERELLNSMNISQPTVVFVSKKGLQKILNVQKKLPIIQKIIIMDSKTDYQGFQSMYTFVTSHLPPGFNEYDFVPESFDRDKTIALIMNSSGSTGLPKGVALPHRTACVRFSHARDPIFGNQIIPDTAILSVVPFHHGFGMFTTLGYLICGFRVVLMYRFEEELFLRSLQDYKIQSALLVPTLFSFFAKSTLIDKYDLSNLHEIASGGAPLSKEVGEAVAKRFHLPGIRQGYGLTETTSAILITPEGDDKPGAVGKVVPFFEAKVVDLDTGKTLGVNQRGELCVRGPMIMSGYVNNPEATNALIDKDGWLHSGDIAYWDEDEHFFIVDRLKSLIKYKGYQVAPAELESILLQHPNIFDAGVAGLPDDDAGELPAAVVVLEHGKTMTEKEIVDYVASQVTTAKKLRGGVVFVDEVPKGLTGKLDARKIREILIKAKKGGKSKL
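Purified P. pyralis luciferase (10nM final) with 10uM D-luciferin and 10uM ATP (Km levels) in 50mM Tris acetate pH 7.5, 10mM Mg acetate, 0.01% Tween-20, 0.05% BSA; qHTS 6-point titration, ~60 µM downward; luminescence read.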
SMN2 splice enh: enhancers of SMN2 splice variant expression; HEK293 SMN2-luciferase splicing reporter, luminescence, 30-36 h; Potency, µM (highest dose often 46.1 µM), for the others: at the highest dose activity change, positive = activation, hits mostly activators; actives 2.8% (n = 210,000); AID 1458; also: % of control where 0% means no effect; nearly all actives have a fitted effect of over 55% in size
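HEK293 cells carry an SMN2 […]–luciferase reporter in which exon 7 inclusion puts luciferase in frame. Cells were plated 10-12 h before compound addition, then incubated 30-36 h at 37C. ONE-Glo luminescence was read; sodium butyrate at 4.5 mM final served as control.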
Starred values were filed as active, the others as inactive; ? = inconclusive; · = no result given; [ ] = remark or other dose. Calls follow the shape of the dose curve; as a rule, active = well fitted curve in the direction sought with a large enough effect; inconclusive = small, poorly fitted or top-dose-only effect, or another doubt; inactive = no such curve, though single readings can be large; an effect the other way counts as inactive or inconclusive. Potency is read from the fitted curve at half-maximal effect.

SMILES	NPC1 prom act	KinaseGlo FLuc	Rab9 prom act	FLuc counter	SMN2 splice enh
CSc1nnc(-c2ccccc2N=Cc2c(C)[nH]n(-c3ccc4ccccc4c3)c2=O)c(=O)[nH]1	18%	?	7%	9.5µM*	?
Cc1cc(C(=O)CN2C(=O)C(=O)N(Cc3ccco3)C2=O)c(C)n1CCc1ccccc1	1%	·	?	5%	·
CCCNC(=O)C1CC(=O)N(c2ccc(OCc3ccc(Cl)cc3)cc2)C1 (stereo not given)	1.4µM*	·	4µM*	2.1µM*	·
CCOc1ccc(N2Nc3n[nH]c(N)c3N2)cc1	?	-3%	?	19µM*	?
COc1ccc(Br)cc1/C=N/NC(=O)c1ccc2nc[nH]c2c1	8%	·	10%	?	·
CCc1ccc(NC(=O)Nc2nnc(N(C)C3CCCCC3)s2)cc1	·	·	·	-10%	·
CC1CCc2onc(C(=O)N3CCN(c4ccc(Cl)cc4)CC3)c2C1 (stereo not given)	·	·	·	5%	·
CCOC(=O)OCC	·	·	·	·	0%
CCOC(=O)C1=C(Cc2ccc(OC)cc2)C(=O)c2ccccc2C1=O	-14%	14%	1%	11µM*	-26%
O=c1c2sc(-c3ccccc3)cc2nc2n1CCCCC2	1.4µM*	·	0.56µM*	2.1µM*	·
COc1ccccc1/C=C/C=N/NC(=O)c1ccc2nc[nH]c2c1	-1%	-2%	1%	17µM*	-19%
COCCOC(=O)N/C=C\c1nc2ccccc2c(=O)[nH]1	-7%	1%	0%	?	18%
Cc1ccc(OCC(=O)Nc2ccc(OCc3cc(=O)n4ccsc4n3)cc2)cc1	·	·	·	1%	10%
COc1ccc2c(CC(=O)Nc3ccc(C)cc3)coc2c1	·	·	·	-13%	14%
COc1ccc(-c2nn(-c3ccccc3)cc2/C=N/O)cc1OC	20%	·	1%	?	·
CCNC(=S)NNC(=O)c1csc(C(C)C)c1	22%	-4%	?	-23%	11µM*
Cc1ccc(C(=O)CSc2cc(C)[nH]c(=O)n2)cc1	3.2µM*	·	4µM*	13µM*	·
CN(C)CCCN(C(=O)c1cccs1)c1nc(-c2ccccc2)cs1	-5%	-1%	-1%	-1%	7.9µM*
CCOc1ccccc1Nc1ccc(N)cc1S(=O)(=O)O	·	-7%[7.66 µM]	·	·	-13%[9.22 µM]
CCOC(=O)c1ccc(N)cc1	1%	-4%	1%	3%	13%
CN(C)CCNC(=O)c1cc2c(s1)-c1ccccc1OC2	17%	-1%	18%	19µM*	-11%
O=C(CN1C(=O)COc2ccc(S(=O)(=O)N3CCOCC3)cc21)NCc1ccc(Cl)cc1	·	·	·	6%	·
CCOC(=O)Cc1csc(NC(=S)NC(=O)c2ccccc2)n1	1%	-1%	-10%	?	-14%
O=C(COc1ccc2c(-c3ccccc3)cc(=O)oc2c1)NCC1CCC(C(=O)O)CC1 (stereo not given)	-6%	·	-4%	21µM*	·
CCN(CC)c1ccc(NC(=O)/C=C\c2ccccc2Cl)cc1	26%	6%	27%	2.7µM*	?
SMILES	NPC1 prom act	KinaseGlo FLuc	Rab9 prom act	FLuc counter	SMN2 splice enh
CSc1nc2ccc(NC(=O)C3CCCO3)cc2s1 (stereo not given)	3.5µM*	0%	3.5µM*	12µM*	13µM*
O=C(O)/C(=C\c1ccc(O)cc1)c1cccc2ccccc12	·	-1%[7.66 µM]	·	·	3%[9.22 µM]
N#Cc1c(SCC(=O)Nc2nc3ccccc3s2)sc2c(O)cc(=O)[nH]c12	1%	·	17%	2.4µM*	·
c1ccc(CSCc2cn3ccsc3n2)cc1	?	2%	2.8µM*	27µM*	13µM*
CN(CCC#N)C(=O)c1cc2c(s1)-c1ccccc1SC2	2.2µM*	·	2.5µM*	11µM*	·
O=C(OCC(=O)c1ccc[nH]1)c1ccc(Br)cc1	0%	·	3%	?	·
COc1cccc(CNC(=O)NCc2noc3ccc(C)cc23)c1	·	·	·	-15%	·
COc1cccc(-c2cc(C(=O)NC3CC3)c3ccccc3n2)c1	-2%	·	-3%	?	·
